We go through 22 molecules from paper PMC12136788.

Over roughly 24,000 sequences, “enrichment r” has its median near 0.99; the highest 2% begin near 3.7. These entries were drawn from the full list.

B1: chr1:220276048:220276049:+_ENSG00000067704_ENST00000302637|hu_hu|hu_hu_hu_mus_True|18_88 (ssRNA)
RNA: GGGAGUUCUACAGUCCGACGAUCGCAAAUUGCCUGGUUGGCGGGAAUCGUCCAAGGCUGGGUGGUCCAAACUAAAACGCUAACAGGGGAUGAGGCAUCUGUAAGAGACUCCAACUUUGGAGAAGGCCUCAGGAGGGGGAAUCUCAACAGAGGAUUGAGCAUCA
B2: chr11:111909998:111909999:+_ENSG00000150768_ENST00000533297|hu_hu|FALSE|FALSE (ssRNA)
RNA: GGGAGUUCUACAGUCCGACGAUCACCCUUCCCUUUGGUCCAGCAGGAGUAGCUGGGCAGGGUGCUGAAGGUGUAGGAGCUAAAGGCUGGGGAGUUGGAGGAACAGCGGCCACCGGGGGUGGGGUAGGUGGUGGCACUUGUGGUCAACAGAGGAUUGAGCAUCA
B3: 91020203_91021877_1494_CDS_ENSMUSG00000030091_ENSMUST00000032179|mouse|control|control (ssRNA)
RNA: GGGAGUUCUACAGUCCGACGAUCCAUGACCCCCUUGACGGUGACUGUGGCAACCAUGGAGCUUGACGAAGACCAGCUGAAGUUCCCACUGCCCCCAUGGGCCUUUAUGGUAUACUGAUAGGCGCCUGUCUUUGGUUGCCAUGGCAACAGAGGAUUGAGCAUCA
B4: chr7:7679991:7679992:-_ENSG00000106399_ENST00000396682|hu_hu|hu_hu_hu_mus_False|88_98 (ssRNA)
RNA: GGGAGUUCUACAGUCCGACGAUCUGGGAUGAAUCUUUUCCAGCCUCCCUACGAAGCACACGGGCCGGUCGAUAUACUGUGGUAACAUGCUGGCGUUGACGCGCGCUUUGGGGAGCUGCAUUAUGUCCUCCAUGAUUCUGCCGCCAACAGAGGAUUGAGCAUCA
B5: chr8:104075188:104075189:+_ENSG00000155097_ENST00000518738|hu_hu|motif|central (ssRNA)
RNA: GGGAGUUCUACAGUCCGACGAUCCUUCCUAAACAAGGUGACAUUACACAGGUAACUGUCUUGGUCCUCUGAAAGAACAUUGCGGGACCUUGGAACUACCAUUUCGGCUAGUGUUUCAUACUGCUUAAUCCAGUCGUUGUGGUUCAACAGAGGAUUGAGCAUCA
B6: chr8:122087627:122087628:-_ENSMUSG00000034189_ENSMUST00000036049|mus_hu|FALSE|FALSE (ssRNA)
RNA: GGGAGUUCUACAGUCCGACGAUCUAGUUACAAAAUAAUACUUUUCAGUAGUCUUUCUUGAUGCACAUUUAAAAACCAGCACAACUCCUCUAGUGAAAUGGUCAAUUUCCCUUAAAAAACAACAUCUGAAAUUAUAAGACCUGACAACAGAGGAUUGAGCAUCA
B7: chr3:132387698:132387699:+_ENSG00000081307_ENST00000264991|hu_hu|FALSE|FALSE (ssRNA)
RNA: GGGAGUUCUACAGUCCGACGAUCUUGAACUUUACUUAAUCCUGCUUGAUGAGGUUGGAAGAAAAGUCUAUUCAUAUUGGCUAGUUCCACCUUGUCAUAAUCAAAGAGUAGCAACUUACCAAUGCCACAUCUUGUCAGCAUUUCCAACAGAGGAUUGAGCAUCA
B8: chr6:40197388:40197389:+_ENSMUSG00000057716_ENSMUST00000061740|mus_mus|mus_mus_mus_hu_False|18_58 (ssRNA)
RNA: GGGAGUUCUACAGUCCGACGAUCGAGACACUGGGGUGGAUUUAUUCCACCUCUGUUUGGGUGCUAGCCACUAAGACAGCUAUUUUGGGAUUCAUGGCCUUGAAUAUCAAGAGGGAAGGGACGAGAAUGGAAAGAGUCAAGAGUCAACAGAGGAUUGAGCAUCA
B9: chr11:98549071:98549072:+_ENSMUSG00000017221_ENSMUST00000017365|mus_hu|FALSE|FALSE (ssRNA)
RNA: GGGAGUUCUACAGUCCGACGAUCAUCCAGCUUGUCCAGGAACUCAUAGACCCGGGCGUGAUAAUAGUAACACUUUGCGGCUACAAGGUCUAGGGCCCGGCGGUUCUGAGUACUGAUCUUCUGCAUCAGAUCAUCAGAGAUCUUCAACAGAGGAUUGAGCAUCA
B10: chr15:103023242:103023243:-_ENSMUSG00000009575_ENSMUST00000118152|mus_mus|motif|central (ssRNA)
RNA: GGGAGUUCUACAGUCCGACGAUCAACUAGCAGCAUUGAUGAGGGGUUAAGGGAUUGGGGACAGAAACUCACCAAGGUCACGGAGUACUUCCAAACUUGGAAGUAGCUCAGUGAGGGCUAAAAAAACUUCGACUGAAGGUAUCCCAACAGAGGAUUGAGCAUCA
B11: chr7:99968543:99968544:+_ENSMUSG00000030643_ENSMUST00000032879|mus_mus|FALSE|FALSE (ssRNA)
RNA: GGGAGUUCUACAGUCCGACGAUCAAAGACCCUGAGUGAAUCUUCGGACUAGGCACGUCUUUCCCACUCCAGCGUUGCCAAUUAAAACAAUUUUGAACAGGAAAUCAUAAUCUUCCAUACUCAUUUACACAGCUGGUUUGGGAUCAACAGAGGAUUGAGCAUCA
B12: chr4:56883625:56883626:-_ENSMUSG00000055296_ENSMUST00000068792|mus_mus|FALSE|FALSE (ssRNA)
RNA: GGGAGUUCUACAGUCCGACGAUCUAUAGGCGUGCGCCACCACGCCCGGGUUUAAAAUGUGUAGACCAGGCUGGCCUCGAACUCGCGAUCCUCCUGCUUCUGCCUCCUUCAGCAAAUCCUACUGGCGUGCGCCACCACAACCAGCAACAGAGGAUUGAGCAUCA
B13: 24016654_24036560_782_3pUTR_ENSMUSG00000024277_ENSMUST00000025127|mouse|control|control (ssRNA)
RNA: GGGAGUUCUACAGUCCGACGAUCCGUUUCUAAAUCUUUGUCAGAUCUGGAUGCAGAGCCACUGGAUGAAGCCCUUUUGGCAGACGAGGGGCGAGAAGGUGUGGAUCCUGGCUUAGAUGCAGGACUUGACUUAGCCGCGCCUGCCAACAGAGGAUUGAGCAUCA
B14: chr11:77340908:77340909:-_ENSG00000074201_ENST00000525064|hu_mus|FALSE|FALSE (ssRNA)
RNA: GGGAGUUCUACAGUCCGACGAUCGUUUGGAUCCCUGGACACCGCAUGUAAACUAAUGGUGGGGUAUUCCAGUGAGAAUCCUAAUCCCGAACCAUCUAACCAGGACAGGCGGCUCUCCGCGAUGUAAAGCGUGCCGGUGCCGAGCAACAGAGGAUUGAGCAUCA
B15: chr11:115359427:115359428:-_ENSMUSG00000020737_ENSMUST00000021083|mus_hu|motif|central (ssRNA)
RNA: GGGAGUUCUACAGUCCGACGAUCUGCAGUUCACAAGCAUGGAGGAAACAGACAGAACGACAGCGUUCAGGACAGUCAGAGCGGACCCAAGACGAGGCUGGACUUGCCGCCAGGGGGAUUUCUUCUGGAUGGCACUGGGGCCGGCAACAGAGGAUUGAGCAUCA
B16: chr11:63961690:63961691:+_ENSG00000168439_ENST00000305218|hu_mus|FALSE|FALSE (ssRNA)
RNA: GGGAGUUCUACAGUCCGACGAUCUUCAUGUUUUAAACCUUCUUCAUAGGUUCGUUUGGCUUCCUCAAACCGGUUUAGGAAUUCAAGGGCUGCUGCUUUUCUUGAAUAACCCUUGCCCCAGUCAGGCUUCAGGUCAACAGUCUUCAACAGAGGAUUGAGCAUCA
B17: chr13:42873775:42873776:+_ENSG00000023516_ENST00000025301|hu_hu|FALSE|FALSE (ssRNA)
RNA: GGGAGUUCUACAGUCCGACGAUCAGAAGACGAAAAAAAUGUUUUCUGUAAAUCACUAUCUUUAUCUGAAGCAUUAGAUGACCUAUAGAAACUCCUUUGGGUCCAAGGCUCUGAAAUUGAUGUUGUGACUGAAGUUUUCACAGACAACAGAGGAUUGAGCAUCA
B18: chr9:100389865:100389866:-_ENSG00000136925_ENST00000341170|hu_mus|FALSE|FALSE (ssRNA)
RNA: GGGAGUUCUACAGUCCGACGAUCUAUCAGUGGGACAGGUUCCUUGCAGACAAGUAUCUUCCGCAAACCCUAGGCCUUUCCUGGGUCUCCCUUCACCAACUUGGCGCUGCUCCCCGCCCUCGAGCCCACGCCCCCCGGCGCGCGCAACAGAGGAUUGAGCAUCA
B19: chr9:74904954:74904955:+_ENSMUSG00000007656_ENSMUST00000169492|mus_mus|FALSE|FALSE (ssRNA)
RNA: GGGAGUUCUACAGUCCGACGAUCUCAAAAGGAAGAUACAGAAGAAAUCAAUACAACAGAGGUCCUGUUAAAUAAGAGUAACAUACAAAGCUGUAAUCAUGAGAAAGUAAAGAAAGCCAGAGCAUUAAAGCUGUAAAACUUGCUCAACAGAGGAUUGAGCAUCA
B20: chr14:73742652:73742653:-_ENSG00000133961_ENST00000557597|hu_hu|FALSE|FALSE (ssRNA)
RNA: GGGAGUUCUACAGUCCGACGAUCCCCCUUUACCUUUGGCAAGAUUACUUACAACUCAUACAACUUCUUAAUAUCUGAGAACUAUUUAAAAUAUUCUAAAUGCAUAAAAAUAAAGAUUUUGGCUUUUGAUAUAUAUAAUAUUUACAACAGAGGAUUGAGCAUCA
B21: chr11:18422405:18422406:+_ENSG00000134333_ENST00000379412|hu_hu|motif|central (ssRNA)
RNA: GGGAGUUCUACAGUCCGACGAUCCAGCUUGGAGUUUGCAGUUACAUUAUAGUCUUUGCCAGAGACAAUCUUUGGUGUUCGGAGGAAAAGGCUGCCAUGUUGGAGAUCCAUCAUCUCUCCCUUCAAUUUGUCUUCGAUGACAUCCAACAGAGGAUUGAGCAUCA
B22: chr14:89338683:89338684:+_ENSG00000165533_ENST00000346301|hu_hu|hu_hu_hu_mus_False|58_108 (ssRNA)
RNA: GGGAGUUCUACAGUCCGACGAUCGUGGUUGUUGUUGACCAGGGCCAGCCUGAAGCAUUGGUGGGCCAAGUUUGUAUCUCCUAUUCCCACAGCUAUGUGCCCCAGGUUGUACCAGACAUCAGCUGCCUCUUCUUCAUUUUCAGCCAACAGAGGAUUGAGCAUCA

For this assay, the target named is T1, UNK ZnF1-3 (human, UniProt Q9C0B0 31-174).
T1 sequence: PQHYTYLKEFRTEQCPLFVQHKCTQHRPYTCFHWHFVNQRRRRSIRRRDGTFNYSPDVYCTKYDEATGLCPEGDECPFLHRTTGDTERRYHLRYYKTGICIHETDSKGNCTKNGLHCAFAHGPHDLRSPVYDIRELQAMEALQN
In words: nsRBNS (natural sequence RNA bind-n-seq); RBNS binding buffer (assumed for nsRBNS): 25 mM Tris pH 7.5, 150 mM KCl, 3 mM MgCl2, 0.01% Triton X-100, 500 ug/ml BSA, 20 U/ml SUPERase-In, 4 C; UNK is unkempt and MSI1 is Musashi-1; names of the RNAs are library labels; protein concentration not given here; high values mean tight binding.
As for B1, the binding signal amounted to 2.21 enrichment R. The same measure for B2: 1.76 enrichment R.

B3: the binding signal was determined as 0.642 enrichment R. For B4, the binding signal was 0.573 enrichment R. On to B5, for which the binding signal was 0.508 enrichment R. In turn, B6 returned a binding signal of 1.2 enrichment R.

Turning to B7, the binding signal is 0.799 enrichment R. Regarding B8, the binding signal turned out to be 1.36 enrichment R. Molecule B9 registered a binding signal of 0.693 enrichment R. As for B10, the figure is 1.29 enrichment R; as for B11, 1.1 enrichment R. As for B12, the figure is 0.972 enrichment R; as for B13, 0.536 enrichment R. As for B14, the figure is 0.705 enrichment R; as for B15, 1.45 enrichment R; as for B16, 0.607 enrichment R. As for B17, the binding signal came out at 0.809 enrichment R. As for B18, the figure is 1.19 enrichment R; as for B19, 2.34 enrichment R; as for B20, 1.07 enrichment R. B21: the binding signal was 0.638 enrichment R. The same measure for B22: 0.492 enrichment R.
